Unmarked numbers belong to inactive results. The source made the active and inactive calls. Unless noted, no stated cut-off is given here; in the data, active means inhibition above about 31%; inactive means the rest.
Assay: 384-well plate pilot, post-Golgi transport modulator project, inhibition of yeast transport mutant growth (AID 636)
Settings: absorbance 615 nm, about 18 h, stronger effect = higher value

SMILES	inhibition
CCn1cnc2sc(C(=O)Nc3ccc4c(c3)OCO4)c(C)c2c1=O	-8%
CC1CC(C)CN(CC(=O)Nc2ccc(S(N)(=O)=O)cc2)C1 (stereo not given)	3.29%
Cc1ccc(S(=O)(=O)N2CCN(C(=O)CSC3CCCC3)CC2)c(C)c1	-9.59%
COc1ccc(C(=O)Nc2nc(C)c(C(=O)N(C)C)s2)cc1OC	-8.63%
C=CCOC(=O)CC(NC(=O)c1ccccc1)c1ccccc1 (stereo not given)	-3.73%
Cc1nc(Sc2cccn2C)c(C(F)(F)F)c(=O)[nH]1	-6.58%
O=C(OCC(=O)c1ccccc1Br)c1ccccn1	-3.77%
CCCCSc1nnc([C@H](C)NC(=O)OC(C)(C)C)o1	0.14%
CCOc1ccccc1C1N(c2ccc(F)cc2)C(=O)C2CCCN21 (stereo not given)	-4.4%
CCOc1ncccc1C(=O)Nc1ccc(Cl)cc1	1.17%
O=C(CSc1nc(N2CCCCC2)nc(N2CCCCC2)n1)Nc1nccs1	-2.21%
O=C(Nc1ncnc2sc3c(c12)CCC3)c1ccco1	-4.73%
CCc1nnc(SCc2cn3c(C)cc(C)nc3n2)n1N	-1.89%
O=C(c1ccco1)N1CCN(c2nc(C(F)(F)F)nc3c2nnn3Cc2ccccc2)CC1	-9.45%
O=C(CSc1nnc(-c2ccccc2)o1)NC1CCCCC1	-7.12%
Cn1c(Cl)cnc1C1CC(=O)c2cc(Cl)ccc2O1 (stereo not given)	-4.46%
C1COC(NC(C2CC2)C2CC2)=N1	-1.3%
COc1ccc(C2/C(=C(/O)c3ccccc3)C(=O)C(=O)N2c2ncccn2)cc1OC (stereo not given)	-4.59%
CC(=O)SCC(=O)N=c1sc2cc(F)ccc2n1C	-5.26%
O=c1c2ccccc2[nH]c(=S)n1CCN1CCC(=C(c2ccc(F)cc2)c2ccc(F)cc2)CC1	83% (active)

SMILES	inhibition
CCn1c(SCC(N)=O)nnc1-c1ccc(S(=O)(=O)N2CCN(C)CC2)cc1	2.93%
CCc1ccccc1N1C(=O)C2CC(C)=C(C)CC2C1=O (stereo not given)	-5.73%
CC(NC(=O)NC12CC3CC(CC(C3)C1)C2)C1CCCO1 (stereo not given)	-3.7%
Cc1ccc(Nc2nc(N)nc(CN3CCN(Cc4ccc5c(c4)OCO5)CC3)n2)cc1	-8.27%
Cc1cc(N2CCN(C3CCCC3)CC2)n2c(nc3ccccc32)c1C#N	-2.19%
CC(C)OC(=O)c1cc(NC(=O)C2C3CCC(O3)C2C(=O)O)cc(C(=O)OC(C)C)c1 (stereo not given)	-7.81%
Cc1cc(NC(=O)CSc2nc(C3CC3)nc3sc4c(c23)CCC(C)C4)no1 (stereo not given)	-5.2%
O=C(CSc1nc(-c2ccco2)cc(C(F)(F)F)n1)N1CCCc2ccccc21	-1.05%
O=C(CN1C(=O)CC(c2ccco2)Sc2ccccc21)Nc1ccc2c(c1)OCCO2 (stereo not given)	-2.76%
COc1cccc2c(=O)cc(C)n(CC(=O)Nc3ccc(C)c(C)c3)c12	-8.4%
Cc1cc(NC(=O)C(C)(C)C)no1	-1.2%
c1coc(CN2CN=C(Nc3nc4ccccc4s3)NC2)c1	-2.3%
NNC(=O)c1ccncc1	1.04%
O=C(CCCCn1c(=O)c2ccccc2n(Cc2ccc(Cl)cc2)c1=O)NCc1ccco1	-1.17%
Fc1cccc(NCc2cn3ccccc3n2)c1	-5%
Cc1oncc1C(=O)Nc1ccc(C(F)(F)F)cc1	-1.69%
COC(=O)Cc1cc(=O)n(-c2ccccc2)[nH]1	-9.45%
Cc1ccc(-c2nn[nH]n2)cc1	-4.79%
Cc1cc(C)n2nc[n+](C)c2n1	2.86%
CCCC1(C(=O)OC)NC(c2cc(OC)c(OC)c(OC)c2)C2C(=O)N(CC)C(=O)C21 (stereo not given)	-4.93%

Assay: growth suppression of yeast trafficking mutant, preliminary HTS, modulators of trafficking downstream of Golgi apparatus project, 1536-format plate, OD 615 nm (AID 637; in the data active means inhibition above about 30%)
Settings: yeast transport mutant growth, absorbance 615 nm, 18 h; stronger effect = higher value

SMILES	inhibition
CCn1cnc2sc(C(=O)Nc3ccc4c(c3)OCO4)c(C)c2c1=O	-5.27%
CC1CC(C)CN(CC(=O)Nc2ccc(S(N)(=O)=O)cc2)C1 (stereo not given)	-2.58%
Cc1ccc(S(=O)(=O)N2CCN(C(=O)CSC3CCCC3)CC2)c(C)c1	-5.32%
COc1ccc(C(=O)Nc2nc(C)c(C(=O)N(C)C)s2)cc1OC	4.52%
C=CCOC(=O)CC(NC(=O)c1ccccc1)c1ccccc1 (stereo not given)	-5.45%
Cc1nc(Sc2cccn2C)c(C(F)(F)F)c(=O)[nH]1	2%
O=C(OCC(=O)c1ccccc1Br)c1ccccn1	-1.64%
CCCCSc1nnc([C@H](C)NC(=O)OC(C)(C)C)o1	22.6%
CCOc1ccccc1C1N(c2ccc(F)cc2)C(=O)C2CCCN21 (stereo not given)	2.18%
CCOc1ncccc1C(=O)Nc1ccc(Cl)cc1	0.49%
O=C(CSc1nc(N2CCCCC2)nc(N2CCCCC2)n1)Nc1nccs1	-7.21%
O=C(Nc1ncnc2sc3c(c12)CCC3)c1ccco1	0.55%
CCc1nnc(SCc2cn3c(C)cc(C)nc3n2)n1N	-4.91%
O=C(c1ccco1)N1CCN(c2nc(C(F)(F)F)nc3c2nnn3Cc2ccccc2)CC1	-0.16%
O=C(CSc1nnc(-c2ccccc2)o1)NC1CCCCC1	3.55%
Cn1c(Cl)cnc1C1CC(=O)c2cc(Cl)ccc2O1 (stereo not given)	3.64%
C1COC(NC(C2CC2)C2CC2)=N1	-5.17%
COc1ccc(C2/C(=C(/O)c3ccccc3)C(=O)C(=O)N2c2ncccn2)cc1OC (stereo not given)	-2.55%
CC(=O)SCC(=O)N=c1sc2cc(F)ccc2n1C	7.78%
O=c1c2ccccc2[nH]c(=S)n1CCN1CCC(=C(c2ccc(F)cc2)c2ccc(F)cc2)CC1	71% (active)

SMILES	inhibition
CCn1c(SCC(N)=O)nnc1-c1ccc(S(=O)(=O)N2CCN(C)CC2)cc1	6.73%
CCc1ccccc1N1C(=O)C2CC(C)=C(C)CC2C1=O (stereo not given)	0%
CC(NC(=O)NC12CC3CC(CC(C3)C1)C2)C1CCCO1 (stereo not given)	1.27%
Cc1ccc(Nc2nc(N)nc(CN3CCN(Cc4ccc5c(c4)OCO5)CC3)n2)cc1	-4.91%
Cc1cc(N2CCN(C3CCCC3)CC2)n2c(nc3ccccc32)c1C#N	2.42%
CC(C)OC(=O)c1cc(NC(=O)C2C3CCC(O3)C2C(=O)O)cc(C(=O)OC(C)C)c1 (stereo not given)	-1.09%
Cc1cc(NC(=O)CSc2nc(C3CC3)nc3sc4c(c23)CCC(C)C4)no1 (stereo not given)	-0.18%
O=C(CSc1nc(-c2ccco2)cc(C(F)(F)F)n1)N1CCCc2ccccc21	-0.16%
O=C(CN1C(=O)CC(c2ccco2)Sc2ccccc21)Nc1ccc2c(c1)OCCO2 (stereo not given)	-0.16%
COc1cccc2c(=O)cc(C)n(CC(=O)Nc3ccc(C)c(C)c3)c12	-2.91%
Cc1cc(NC(=O)C(C)(C)C)no1	-0.73%
c1coc(CN2CN=C(Nc3nc4ccccc4s3)NC2)c1	-4.18%
NNC(=O)c1ccncc1	17.5%
O=C(CCCCn1c(=O)c2ccccc2n(Cc2ccc(Cl)cc2)c1=O)NCc1ccco1	-2.95%
Fc1cccc(NCc2cn3ccccc3n2)c1	21.4%
Cc1oncc1C(=O)Nc1ccc(C(F)(F)F)cc1	-0.83%
COC(=O)Cc1cc(=O)n(-c2ccccc2)[nH]1	0.73%
Cc1ccc(-c2nn[nH]n2)cc1	2.18%
Cc1cc(C)n2nc[n+](C)c2n1	0.98%
CCCC1(C(=O)OC)NC(c2cc(OC)c(OC)c(OC)c2)C2C(=O)N(CC)C(=O)C21 (stereo not given)	21.4%
